Records with an inconclusive call do not appear. Active and inactive are the calls of the source. Unless noted, the call rests on the fitted dose curve; in most records, active means well fitted curve in the direction sought with a large enough effect; inconclusive means small, poorly fitted or top-dose-only effect, or another doubt; inactive means no such curve, though single readings can be large; an effect the other way counts as inactive or inconclusive.
Legend:
[1] = MCF7 Cancer Cell Toxicity qHTS against the NCATS CANVASS Library (AID 1347369)
Procedure, shortened: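 This 72 hr qHTS scored MCF7 viability by CellTiterGlo luminescence, with 500 cells/well; bortezomib titration ran as control.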

[2] = qHTS for ATAD5 Antagonist screened against the NCATS CANVASS Library (AID 1347370)
Procedure, shortened: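 HEK293T cells with stably integrated ATAD5-luciferase reporter, 2000/well, 5 h attachment; compounds plus 10 µM 5-fluorouridine, 16 h at 37 °C. Luciferase luminescence read, with CellTiter-Fluor viability read first.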

[3] = J3T Cancer Cell Toxicity qHTS against the NCATS CANVASS Library (AID 1347371)
Procedure, shortened: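 J3T dog glioma cells, 500 per well, treated 72 h at 37C with compounds (11-point qHTS); viability from ATP content by CellTiterGlo luminescence; bortezomib titration as control.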

[4] = biological target: Nuclear receptor subfamily 1 group I member 3 (Homo sapiens) (UniProt Q14994); assay: qHTS for Constitutive Androstane Receptor (CAR) Antagonist screened against the NCATS CANVASS Library (AID 1347372)
Nuclear receptor subfamily 1 group I member 3 (Homo sapiens), sequence (Q14994 whole entry, looked up): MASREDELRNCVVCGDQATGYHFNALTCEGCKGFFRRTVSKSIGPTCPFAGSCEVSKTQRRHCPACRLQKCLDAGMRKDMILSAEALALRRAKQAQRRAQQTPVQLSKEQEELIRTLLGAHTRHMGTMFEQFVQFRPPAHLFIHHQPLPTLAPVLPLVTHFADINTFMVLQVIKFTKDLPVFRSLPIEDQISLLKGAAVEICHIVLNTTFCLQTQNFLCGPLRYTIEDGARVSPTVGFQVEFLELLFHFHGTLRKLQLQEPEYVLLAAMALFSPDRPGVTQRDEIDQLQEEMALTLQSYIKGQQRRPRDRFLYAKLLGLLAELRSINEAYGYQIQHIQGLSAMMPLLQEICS
Procedure, shortened: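 HepG2-CYP2B6-hCAR double-stable cells plated, 4hr attach; cpd pin-transferred; CITCO 50 nM final; 24hr 37C/5% CO2; CellTiter-Fluor 1hr (fluorescence), then ONE-Glo luminescence.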

[5] = biological target: Nuclear receptor subfamily 1 group I member 3 (Homo sapiens) (UniProt Q14994); assay: qHTS for Constitutive Androstane Receptor (CAR) Agonist screened against the NCATS CANVASS Library (AID 1347373)
Procedure, shortened: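 HepG2 cells stably carrying hCAR and a CYP2B6-2.2kb luciferase reporter, treated 24hr at 37C with compounds plus 1.5uM PK11195; activation by ONE-Glo luminescence, viability by CellTiter-Fluor.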

[6] = qHTS for Hypoxia signaling pathway (HIF-1) antagonists against the NCATS CANVASS Library (AID 1347374)
Procedure, shortened: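 HRE-bla ME-180 cells in medium with 0.5% dialyzed FBS received compounds (11-point series) plus CoCl2 (60 uM addition stock) for 17 hrs at 37C. Beta-lactamase activity read with CCF4 (405 nm ex, 460/530 nm em); CellTiter-Glo viability measured in same wells.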

[7] = qHTS for Inflammasome Signaling Inhibitors: IL-1-beta AlphaLISA screen against the NCATS CANVASS Library (AID 1347379)
Procedure, shortened: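 THP-1 cells pretreated 1 hr with compound (up to 57.5 uM final), then stimulated with LPS (250 ng/mL final) and ATP (1.25 mM final). Secreted IL-1B measured by AlphaLISA after 16 hr; glyburide as positive control.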

[8] = qHTS for Antimalaria activity screened against the NCATS CANVASS Library (AID 1347380)
Procedure, shortened: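 Red blood cells infected with P. falciparum Dd2 (2.5% hematocrit final, 0.3% parasitemia) were exposed to compounds in an 11-point qHTS series for 72 hr at 37C under 5% O2 and 5% CO2. Lysis buffer with SYBR Green was then added for 18 hr, and fluorescence was read at 485/535 nm.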

[9] = Inflammasome Signaling qHTS Counterscreen: IL-1-beta AlphaLISA counterscreen against the NCATS CANVASS Library (AID 1347381)
Procedure, shortened: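 Cell-free interference check: compounds added to medium spiked with 4 pg purified IL-1β. Anti-IL-1β acceptor beads (6 ug/mL) with 0.6 nM biotinylated antibody added for 1 h at RT, then streptavidin donor beads (24 ug/mL) for 30 min in the dark. AlphaLISA read at 680/615 nm.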

[10] = Cytotoxicity qHTS for assessment of Hepg2 cells membrane integrity screened against the NCATS CANVASS Library (AID 1347387)
Procedure, shortened: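 HepG2 cells (2000/well) attached overnight, then exposed 5 hr at 37C to compounds in an 11-point series (0.59 nM - 46 uM final). LDH release from damaged membranes read fluorometrically (CytoTox-ONE; 560/590 nm) after 10 min at room temperature.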

[11] = qHTS for Activators of p53 Stress Response Pathway screened against the NCATS CANVASS Library (AID 1347388)
Procedure, shortened: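 Beta-lactamase reporter driven by p53 response elements in HCT-116 cells, read as the 460 nm/530 nm emission ratio after CCF4 loading, following 16 h of exposure to an 11-point series. Cell viability was measured in the same wells by CellTiter-Glo luminescence.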

[12] = qHTS assay for small molecule disruptors of mitochondrial membrane potential screened against the NCATS CANVASS Library (AID 1347389)
Procedure, shortened: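 HepG2 cells (2,000/well) plated overnight, then exposed to compounds in 11-point qHTS series for 1 h at 37C before 30 min Mito-MPS dye; depolarization read as fall in red aggregate (590 nm) to green monomer (535 nm) fluorescence.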

[13] = Secretion counterscreen for inhibitors of the SERCaMP assay screened against the NCATS CANVASS Library (AID 1347390)
Procedure, shortened: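 Natural products are titrated in an 11-point series up to 77 uM onto SH-SY5Y-GLuc STOP cells for 20 h. Secreted reporter activity is measured as coelenterazine-driven luminescence, with Brefeldin A on each plate.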

[14] = qHTS for activators of dead-cell proteases activity screened against the NCATS CANVASS Library (AID 1347392)
Procedure, shortened: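 Compounds are pin-transferred onto attached HepG2 cells, giving 11 final concentrations. After 5 h at 37C, AAF-aminoluciferin reagent is added and luminescence is recorded at room temperature.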

[15] = qHTS for inhibitors of ER calcium dysfunction: SERCaMP assay screened against the NCATS CANVASS Library (AID 1347393)
Procedure, shortened: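 Thapsigargin-induced ER calcium depletion drives GLuc-SERCaMP secretion from SH-SY5Y cells; compounds given 16 h beforehand were scored by lowered coelenterazine luminescence after 4 h challenge.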

[16] = Vero-766 cells viability qHTS against the NCATS CANVASS Library: Counterscreen for Zika virus inhibition assay (AID 1347394)
Procedure, shortened: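 Counterscreen for toxicity: Vero 766 cells exposed 72 h to an 11-point compound series, viability by CellTiter-Glo.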

[17] = qHTS for inhibitors of Wild type Zika virus screened against the NCATS CANVASS Library (AID 1347396)
Procedure, shortened: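 Protection against wild-type Zika cytopathic effect is measured in African green monkey Vero 766 cells exposed to an 11-point compound series. Surviving cells are quantified by CellTiter Glo luminescence after 72 h.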

[18] = qHTS for inhibitors of Rabies Virus screened against the NCATS CANVASS Library (AID 1347402; calls by dose curve)

Measured: Potency

C[C@]12CC(O)C3[C@@H](CCC4C[C@@H](O)CC[C@@]43CO)[C@@]1(O)CCC2C1=CC(=O)OC1 (stereo partly drawn)
inactive: all assays above

— PubChem BioAssay (NCATS)
